The full data set covers some 8,800 targets. This sample favours those with a hit. About 0.5% of all pairs of compound and target were hits. Unmarked numbers belong to inactive results.
Experiments:
Assay in all cases: log2 fold change, soluble protein after heating vs DMSO (PISA); higher = thermal stabilisation; K562 lysate, 10 uM; active = over 0.2 and 3.5 SD of the protein, either way, in both replicates (recomputed)
barasertib = compound: CCN(CCCOc1ccc2c(Nc3cc(CC(=O)Nc4cccc(F)c4)[nH]n3)ncnc2c1)CCOP(=O)(O)O [barasertib]
How it was run: (§1)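 Log-two fold change in thermal stability relative to solvent controls is reported from duplicates. For each sample, crude K562 extract from dounce-homogenised pellets in PBS pH 7.4 with 1 mM MgCl2, at 1 mg/mL protein, was treated with 10 μM compound for 30 min. Aliquots heated for 3 min across 48°C-58°C were pooled, brought to 0.5% NP-40 at 4°C and cleared at 21,000xg for 90 min. The supernatant was quantified by TMTpro 16plex LC-MS/MS with channel sums equalised.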

[1] = compound: CC[C@@H]1C(=O)N(C)c2cnc(Nc3ccc(C(=O)NC4CCN(C)CC4)cc3OC)nc2N1C1CCCC1
How it was run: as §1

[2] = compound: CCn1cc(-c2ccnc3[nH]c(-c4cccc(CN(C)C)c4)cc23)c(-c2ccc(NC(=O)N(C)C)cc2)n1
How it was run: as §1

[3] = compound: CN1CCC(CNc2ccc3ncc(-c4cccc(OC(F)(F)F)c4)n3n2)CC1
How it was run: as §1

saracatinib = compound: CN1CCN(CCOc2cc(OC3CCOCC3)c3c(Nc4c(Cl)ccc5c4OCO5)ncnc3c2)CC1 [saracatinib]
How it was run: as §1

alvocidib = compound: CN1CC[C@H](c2c(O)cc(O)c3c(=O)cc(-c4ccccc4Cl)oc23)[C@H](O)C1 [alvocidib]
How it was run: as §1

[4] = compound: CNc1nc(-c2ccc3c(N)n[nH]c3c2)cc(N2C[C@@H](C(=O)NC3CCCCC3)CC[C@H]2C)n1
How it was run: as §1

encorafenib = compound: COC(=O)N[C@@H](C)CNc1nccc(-c2cn(C(C)C)nc2-c2cc(Cl)cc(NS(C)(=O)=O)c2F)n1 [encorafenib]
How it was run: as §1

[5] = compound: COC(=O)[C@H](CCSC)NC(=O)C1=C(C=C(C=C1)NC[C@H](CS)N)C2=CC=CC=C2
How it was run: as §1

sotrastaurin = compound: CN1CCN(c2nc(C3=C(c4c[nH]c5ccccc45)C(=O)NC3=O)c3ccccc3n2)CC1 [sotrastaurin]
How it was run: as §1

[6] = compound: CCCS(=O)(=O)Nc1ccc(F)c(C(=O)c2c[nH]c3ncc(Cl)cc23)c1F
How it was run: as §1

volasertib = compound: CC[C@@H]1C(=O)N(C)c2cnc(Nc3ccc(C(=O)N[C@H]4CC[C@H](N5CCN(CC6CC6)CC5)CC4)cc3OC)nc2N1C(C)C [volasertib]
How it was run: as §1

[7] = compound: CCn1c(C(=O)N(C2CC2)C2CC2)cc2c3c(ncn3C)c(Nc3cc(C)n(C)n3)nc21
How it was run: as §1

Tubastatin A = compound: CN1CCc2c(c3ccccc3n2Cc2ccc(C(=O)NO)cc2)C1 [Tubastatin A]
How it was run: as §1

[8] = compound: CNC(=O)C1=CC=CC=C1NC2=NC(=NC=C2Cl)NC3=C(C=C(C=C3)N4CCOCC4)OC
How it was run: as §1

alisertib = compound: COc1cc(Nc2ncc3c(n2)-c2ccc(Cl)cc2C(c2c(F)cccc2OC)=NC3)ccc1C(=O)O [alisertib]
How it was run: as §1

[9] = compound: COc1cc2nc(-c3cc(F)ccc3O)nc(N[C@@H]3CNC[C@H]3C(C)(C)O)c2cc1OC
How it was run: as §1

gefitinib = compound: COc1cc2ncnc(Nc3ccc(F)c(Cl)c3)c2cc1OCCCN1CCOCC1 [gefitinib]
How it was run: as §1

vemurafenib = compound: CCCS(=O)(=O)Nc1ccc(F)c(C(=O)c2c[nH]c3ncc(-c4ccc(Cl)cc4)cc23)c1F [vemurafenib]
How it was run: as §1

defactinib = compound: CNC(=O)c1ccc(Nc2ncc(C(F)(F)F)c(NCc3nccnc3N(C)S(C)(=O)=O)n2)cc1 [defactinib]
How it was run: as §1

UniProt O75582, sequence (O75582 whole entry, looked up): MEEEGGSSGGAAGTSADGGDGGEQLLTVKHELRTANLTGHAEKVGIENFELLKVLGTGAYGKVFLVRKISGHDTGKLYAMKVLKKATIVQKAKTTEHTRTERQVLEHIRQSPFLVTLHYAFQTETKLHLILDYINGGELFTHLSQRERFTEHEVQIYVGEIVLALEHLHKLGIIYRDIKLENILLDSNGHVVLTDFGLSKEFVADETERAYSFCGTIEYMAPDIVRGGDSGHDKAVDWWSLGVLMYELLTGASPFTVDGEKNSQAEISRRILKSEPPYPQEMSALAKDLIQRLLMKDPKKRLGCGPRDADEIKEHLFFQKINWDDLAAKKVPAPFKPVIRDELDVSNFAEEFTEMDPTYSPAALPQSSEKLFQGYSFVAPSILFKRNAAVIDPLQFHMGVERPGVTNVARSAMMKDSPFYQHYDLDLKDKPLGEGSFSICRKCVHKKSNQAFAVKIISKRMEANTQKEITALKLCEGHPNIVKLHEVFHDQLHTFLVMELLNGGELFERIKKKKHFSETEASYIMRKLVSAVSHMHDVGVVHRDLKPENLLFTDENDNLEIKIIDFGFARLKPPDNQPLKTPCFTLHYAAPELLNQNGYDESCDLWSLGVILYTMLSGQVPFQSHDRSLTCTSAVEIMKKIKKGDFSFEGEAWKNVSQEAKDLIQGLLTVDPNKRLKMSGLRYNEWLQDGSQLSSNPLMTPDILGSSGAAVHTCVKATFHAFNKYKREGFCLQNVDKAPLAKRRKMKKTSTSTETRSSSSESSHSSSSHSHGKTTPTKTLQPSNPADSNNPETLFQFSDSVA
UniProt Q92698, sequence (Q92698 whole entry, looked up): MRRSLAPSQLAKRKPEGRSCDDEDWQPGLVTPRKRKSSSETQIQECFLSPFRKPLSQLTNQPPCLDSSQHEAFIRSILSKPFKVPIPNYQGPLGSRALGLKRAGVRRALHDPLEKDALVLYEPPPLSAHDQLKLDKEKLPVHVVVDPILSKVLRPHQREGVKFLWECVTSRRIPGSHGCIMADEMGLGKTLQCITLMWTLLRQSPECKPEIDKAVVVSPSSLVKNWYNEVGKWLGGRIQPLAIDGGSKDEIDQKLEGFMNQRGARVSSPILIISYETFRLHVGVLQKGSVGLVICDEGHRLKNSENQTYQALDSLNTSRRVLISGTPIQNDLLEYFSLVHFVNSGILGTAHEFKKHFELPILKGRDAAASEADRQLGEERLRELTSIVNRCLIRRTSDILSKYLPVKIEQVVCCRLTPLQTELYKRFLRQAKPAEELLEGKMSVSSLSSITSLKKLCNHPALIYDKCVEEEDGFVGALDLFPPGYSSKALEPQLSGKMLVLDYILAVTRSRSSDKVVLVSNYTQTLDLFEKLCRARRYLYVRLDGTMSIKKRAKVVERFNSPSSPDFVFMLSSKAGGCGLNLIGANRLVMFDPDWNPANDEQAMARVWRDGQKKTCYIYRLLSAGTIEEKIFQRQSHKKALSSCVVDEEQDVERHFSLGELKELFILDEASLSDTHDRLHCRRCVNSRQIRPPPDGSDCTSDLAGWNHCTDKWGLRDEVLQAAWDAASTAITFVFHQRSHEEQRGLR
UniProt Q86X10, sequence (Q86X10 whole entry, looked up): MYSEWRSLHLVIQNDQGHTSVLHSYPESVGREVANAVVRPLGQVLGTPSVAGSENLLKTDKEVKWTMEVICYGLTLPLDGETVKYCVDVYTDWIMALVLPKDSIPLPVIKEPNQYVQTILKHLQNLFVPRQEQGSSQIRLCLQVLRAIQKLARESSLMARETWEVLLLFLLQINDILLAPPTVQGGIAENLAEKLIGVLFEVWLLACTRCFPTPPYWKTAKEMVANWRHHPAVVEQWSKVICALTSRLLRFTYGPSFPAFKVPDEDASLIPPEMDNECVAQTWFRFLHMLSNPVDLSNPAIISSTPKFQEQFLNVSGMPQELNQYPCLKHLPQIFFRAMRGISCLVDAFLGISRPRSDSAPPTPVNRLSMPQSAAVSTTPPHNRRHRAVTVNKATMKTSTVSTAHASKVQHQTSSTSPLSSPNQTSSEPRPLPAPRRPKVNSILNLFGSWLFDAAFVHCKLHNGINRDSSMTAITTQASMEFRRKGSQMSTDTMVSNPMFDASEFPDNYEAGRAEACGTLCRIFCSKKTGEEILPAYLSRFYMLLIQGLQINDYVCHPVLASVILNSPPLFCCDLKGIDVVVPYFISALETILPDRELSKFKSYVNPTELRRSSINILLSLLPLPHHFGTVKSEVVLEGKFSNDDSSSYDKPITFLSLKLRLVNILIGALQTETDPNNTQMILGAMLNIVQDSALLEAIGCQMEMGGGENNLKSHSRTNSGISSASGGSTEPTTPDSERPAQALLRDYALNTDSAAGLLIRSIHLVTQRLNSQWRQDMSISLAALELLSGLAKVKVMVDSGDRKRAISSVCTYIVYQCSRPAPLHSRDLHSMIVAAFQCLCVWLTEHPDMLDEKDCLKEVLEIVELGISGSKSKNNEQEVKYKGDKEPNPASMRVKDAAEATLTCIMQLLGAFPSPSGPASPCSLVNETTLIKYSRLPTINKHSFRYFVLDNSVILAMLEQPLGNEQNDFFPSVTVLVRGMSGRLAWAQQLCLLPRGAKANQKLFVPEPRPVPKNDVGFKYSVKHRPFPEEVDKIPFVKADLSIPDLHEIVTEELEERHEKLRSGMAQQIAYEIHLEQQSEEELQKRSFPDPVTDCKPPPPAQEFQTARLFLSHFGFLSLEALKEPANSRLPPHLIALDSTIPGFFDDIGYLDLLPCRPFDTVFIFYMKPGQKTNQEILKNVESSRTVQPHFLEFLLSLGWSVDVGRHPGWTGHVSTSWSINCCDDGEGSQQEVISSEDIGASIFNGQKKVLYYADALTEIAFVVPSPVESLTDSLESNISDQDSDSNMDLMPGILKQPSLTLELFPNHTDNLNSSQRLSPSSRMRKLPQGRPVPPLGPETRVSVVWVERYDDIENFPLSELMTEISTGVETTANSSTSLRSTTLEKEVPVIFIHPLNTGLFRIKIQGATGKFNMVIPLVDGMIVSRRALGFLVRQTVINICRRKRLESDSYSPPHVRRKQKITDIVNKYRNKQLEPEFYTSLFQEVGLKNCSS
UniProt O60930, sequence (O60930 whole entry, looked up): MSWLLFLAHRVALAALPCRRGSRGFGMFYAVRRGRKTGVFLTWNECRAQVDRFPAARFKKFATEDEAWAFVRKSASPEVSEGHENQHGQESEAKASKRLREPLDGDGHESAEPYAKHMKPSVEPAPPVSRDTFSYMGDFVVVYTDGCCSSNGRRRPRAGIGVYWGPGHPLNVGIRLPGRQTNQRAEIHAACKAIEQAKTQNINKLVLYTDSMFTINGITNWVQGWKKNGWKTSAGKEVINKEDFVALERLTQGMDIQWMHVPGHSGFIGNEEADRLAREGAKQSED
UniProt Q9HCK4, sequence (Q9HCK4 whole entry, looked up): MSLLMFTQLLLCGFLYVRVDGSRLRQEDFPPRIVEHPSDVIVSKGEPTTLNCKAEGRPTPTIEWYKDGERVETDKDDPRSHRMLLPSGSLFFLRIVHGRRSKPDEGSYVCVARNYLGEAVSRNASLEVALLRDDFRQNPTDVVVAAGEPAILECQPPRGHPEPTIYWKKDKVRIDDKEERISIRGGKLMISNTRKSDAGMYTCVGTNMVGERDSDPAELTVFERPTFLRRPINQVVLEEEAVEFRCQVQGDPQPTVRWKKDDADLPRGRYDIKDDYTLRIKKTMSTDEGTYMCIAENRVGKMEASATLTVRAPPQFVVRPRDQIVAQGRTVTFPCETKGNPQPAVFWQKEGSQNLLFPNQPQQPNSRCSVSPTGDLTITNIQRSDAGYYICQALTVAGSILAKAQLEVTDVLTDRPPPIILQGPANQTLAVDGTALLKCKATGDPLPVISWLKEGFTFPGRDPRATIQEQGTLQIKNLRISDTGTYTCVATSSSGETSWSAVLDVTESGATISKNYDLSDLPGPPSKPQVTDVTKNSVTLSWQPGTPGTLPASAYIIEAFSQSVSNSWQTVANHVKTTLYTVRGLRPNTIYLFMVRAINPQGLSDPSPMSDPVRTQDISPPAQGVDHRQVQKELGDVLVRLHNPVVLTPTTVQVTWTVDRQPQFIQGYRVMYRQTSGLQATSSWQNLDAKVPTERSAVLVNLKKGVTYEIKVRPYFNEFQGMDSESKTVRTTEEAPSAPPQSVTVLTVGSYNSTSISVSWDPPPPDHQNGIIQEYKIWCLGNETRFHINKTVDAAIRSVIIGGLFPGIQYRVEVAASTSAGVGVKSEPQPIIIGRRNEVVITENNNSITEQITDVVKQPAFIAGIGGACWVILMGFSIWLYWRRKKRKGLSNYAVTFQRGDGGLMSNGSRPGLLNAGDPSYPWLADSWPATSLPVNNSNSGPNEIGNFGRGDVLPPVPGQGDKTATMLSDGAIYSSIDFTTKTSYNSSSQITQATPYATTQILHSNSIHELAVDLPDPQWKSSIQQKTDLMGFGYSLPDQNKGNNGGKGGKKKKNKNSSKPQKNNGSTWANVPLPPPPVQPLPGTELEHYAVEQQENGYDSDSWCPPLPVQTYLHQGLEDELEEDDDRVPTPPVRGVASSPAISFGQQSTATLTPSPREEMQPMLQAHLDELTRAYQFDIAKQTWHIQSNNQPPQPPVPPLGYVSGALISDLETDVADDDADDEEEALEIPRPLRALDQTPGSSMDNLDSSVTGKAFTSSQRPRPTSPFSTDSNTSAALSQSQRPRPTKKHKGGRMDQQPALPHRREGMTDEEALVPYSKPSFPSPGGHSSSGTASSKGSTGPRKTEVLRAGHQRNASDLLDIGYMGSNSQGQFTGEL
UniProt Q8TC12, sequence (Q8TC12 whole entry, looked up): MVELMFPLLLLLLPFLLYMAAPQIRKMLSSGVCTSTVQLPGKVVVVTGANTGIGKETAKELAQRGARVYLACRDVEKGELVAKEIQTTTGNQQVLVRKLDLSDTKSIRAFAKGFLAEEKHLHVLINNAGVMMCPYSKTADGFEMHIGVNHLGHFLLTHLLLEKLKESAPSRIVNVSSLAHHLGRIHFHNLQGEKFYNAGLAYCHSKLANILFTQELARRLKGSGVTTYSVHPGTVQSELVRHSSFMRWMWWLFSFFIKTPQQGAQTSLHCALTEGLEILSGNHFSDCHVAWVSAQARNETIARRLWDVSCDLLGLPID

Target | log2 fold change (barasertib) | log2 fold change [1] | log2 fold change [2] | log2 fold change [3] | log2 fold change (saracatinib) | log2 fold change (alvocidib) | log2 fold change [4] | log2 fold change (encorafenib) | log2 fold change [5] | log2 fold change (sotrastaurin) | log2 fold change [6] | log2 fold change (volasertib) | log2 fold change [7] | log2 fold change (Tubastatin A) | log2 fold change [8] | log2 fold change (alisertib) | log2 fold change [9] | log2 fold change (gefitinib) | log2 fold change (vemurafenib) | log2 fold change (defactinib)
RALGAPB isoform 3 (UniProt Q86X10) | -0.005 | -0.076 | -0.139 | 0.004 | -0.343 | 0.161 | 0.064 | 0.073 | 0.107 | – | – | – | – | – | – | – | – | – | – | –
RBM4 isoform 3 (UniProt Q9BWF3) | – | – | – | – | – | – | – | – | – | 0.074 | – | – | – | – | – | – | – | – | – | –
RAD54L (UniProt Q92698) | 0.012 | – | -2.19 (active) | 0.648 | 0.095 | -0.673 | -0.132 | – | – | – | -0.054 | 0.015 | 0.005 | 0 | 0.013 | -0.022 | -0.041 | 0 | – | –
RNASEH2B, A0A1B0GUE7 | – | – | – | – | – | – | – | – | – | – | -0.061 | -0.064 | – | – | – | 0.04 | 0.039 | -0.028 | – | –
ROBO2 isoform 3 (UniProt Q9HCK4) | – | – | – | – | – | – | – | – | – | -0.001 | 0.071 | 0.045 | 0.523 (active) | -0.009 | 0.03 | – | 0.009 | – | – | –
SEMA4G isoform 2 (UniProt Q9NTN9) | – | -0.059 | -0.072 | 0.04 | -0.227 | -0.116 | 0.143 | -0.193 | 0.215 | 0.004 | – | – | – | – | 0.122 | – | – | – | 0.042 | -0.047
RDH11 (UniProt Q8TC12) | – | -0.115 | -0.213 | 0.082 | 0.021 | -0.071 | 0.1 | 0.092 | 0.149 | 0.022 | 0.088 | -0.13 | 0.069 | 0.031 | 0.011 | -0.009 | 0.082 | -0.019 | 0.055 | 0
RYR1 (UniProt P21817) | 0.041 | 0.07 | 0.045 | 0.03 | 0.057 | 0.015 | 0.16 | -0.024 | -0.087 | 0.091 | -0.038 | -0.049 | -0.053 | 0.097 | 0.064 | – | 0.02 | – | – | –
RNF170 (UniProt Q96K19) | 0.189 | – | -0.015 | 0.09 | -0.201 | 0.371 | -0.067 | – | – | – | 0.02 | -0.131 | – | – | -0.137 | 0.055 | 0.07 | 0.037 | -0.08 | 0.027
RNASEH1 (UniProt O60930) | – | – | -0.023 | -0.002 | – | 0.024 | – | – | – | – | – | – | – | – | – | – | – | – | – | –
RFWD3 (UniProt Q6PCD5) | 0.004 | -0.011 | -0.087 | -0.055 | -0.036 | -0.057 | -0.057 | 0.1 | -0.052 | -0.017 | – | – | -0.062 | 0.065 | 0.051 | 0.114 | – | -0.057 | -0.073 | 0.082
RPS6KA5 (UniProt O75582) | – | 0.059 | -0.116 | 0.087 | -0.071 | 0.193 | 0.072 | 0.054 | -0.005 | 0.185 | -0.073 | -0.182 | 0.005 | -0.239 | 0.009 | 0.041 | 0.104 | 0.11 | -0.048 | 0.019
S100A6 (UniProt P06703) | – | -0.027 | 0.03 | -0.139 | 0.715 (active) | 0.084 | -0.126 | -0.173 | 0.023 | -0.033 | 0.124 | 0.048 | -0.094 | -0.044 | 0.018 | – | -0.038 | – | 0.036 | -0.017
